Data on 90 compounds can be found in PubChem BioAssay AID652010 (The Scripps Research Institute Molecular Screening Center, 2013).

As usually defined, the inhibition is the relative decrease from the control value, in per cent.

The structures appear in SMILES notation. The campaign covered roughly 370,000 compounds. About 4,100 (1.1%) were called active.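 The calls were made as follows: active = inhibition above the mean over all tested compounds plus 3 SD (cut at about 3.6% in these data); inactive = the rest.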 The sample as a whole holds a higher share of actives than the screen did.

This assay is described as follows: relief of DAX-1 repression of SF-1 activity – cell-based, luminescence, SF-1 (NR5A1), full-length DAX-1, primary screen (AID 652010).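 Also: 0% = DAX-1 cells with DMSO and 100% = cells lacking DAX-1 with DMSO.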 The note with it: HEK293T StAR-luciferase reporter, SF-1/DAX-1 repression relief; at 6.8 µM; stronger effect = higher value. On the technique in general: In a reporter assay the amount or activity of a reporter protein is the signal.
As to `Cc1nc2ccc(C(=O)N3CCN(C(=O)C(C)(C)C)CC3)cc2n1C1CCCC1`, the inhibition was 1.16% (inactive).

As for `O=C(NCc1cccs1)C1CCN(S(=O)(=O)c2ccccc2[N+](=O)[O-])CC1`, the inhibition is 0.71% (inactive).

For the compound `O=C(Oc1ccc(-c2nnco2)cc1)c1ccc(F)c(S(=O)(=O)N2CCOCC2)c1`, the inhibition is -0.14% (inactive).

As to `O=C(COC(=O)Cc1ccccc1F)NCCc1ccccc1`, the inhibition was 1.4% (inactive).

As to `O=C(Nc1nonc1-c1ccc(Cl)cc1)c1ccco1`, the inhibition is -0.6% (inactive).

Consider `O=S1(=O)c2ccc(Br)cc2-n2nncc2CN1Cc1cccc(Cl)c1`, for which the inhibition is -0.73% (inactive).

With `CCN(CC)S(=O)(=O)c1cccc(NC(=O)c2ccc(S(=O)(=O)N3CCCC3)cc2)c1`, the inhibition was -3.89% (inactive).

Consider `C[C@@H]1ON(C)[C@H]2C[C@H]3c4[nH]c5cccc(-c6ccc7c(c6)OCO7)c5c4CCN3C[C@@H]12`, for which the inhibition is 0.45% (inactive).

On to `O=C(C1CCC(=O)N(C2CC2)C1)N1CCN(c2ccc(Cl)cc2)CC1` (stereo not given), for which the inhibition was -0.61% (inactive).

Turning to `COC(=O)[C@]12C[C@H](CC(=O)N3CCN(C(=O)C4CC4)CC3)C(=O)N(CCC3=CCCCC3)C1=C[C@H](C(C)C)O[C@@H]2C1CC1`, the inhibition was -0.81% (inactive).

For the compound `CCCCN1CCN(C(=O)c2ccc3c(c2)NC(=O)C(C)(C)O3)CC1`, the inhibition was 0.65% (inactive).

For `C[C@@H](NC(=O)c1ccccc1OCC(=O)Nc1ccc(I)cc1)C(=O)N(C)Cc1ccccc1`, the inhibition was -1.33% (inactive).

Turning to `Cc1cccc(C(=O)Nc2c(-c3ccc(F)cc3)nc3ncccn23)c1`, the inhibition is -1.21% (inactive).

As for `Cn1c(SCC(=O)Nc2cccc(NC(=O)c3cccs3)c2)nnc1-c1ccncc1`, the inhibition is -0.42% (inactive).

With `O=C(NCCc1ccccc1)c1ccc(NC2=NC3CS(=O)(=O)CC3S2)cc1` (stereo not given), the inhibition was -0.02% (inactive).

For `COc1ccc(-c2ccc(CN3C(CC(C)C)C(=O)N(Cc4cn(CC5CCCCC5)nn4)CCS3(=O)=O)cc2)cn1` (stereo not given), the inhibition was 3.92% (active).

Consider `COC(=O)Nc1nc2ccc(C(=O)C3CC3)cc2[nH]1`, for which the inhibition was 7.48% (active).

For the compound `CN(C)S(=O)(=O)c1cccc(C(=O)N/N=C\c2ccco2)c1`, the inhibition was 0.25% (inactive).

With `COC(=O)[C@]12C[C@H](CC(=O)NCC34CC5CC(CC(C5)C3)C4)C(=O)N(Cc3ccc(Cl)cc3Cl)C1=C[C@H](COCc1ccccc1)O[C@@H]2C`, the inhibition is -0.93% (inactive).

With `Cc1cccc(NC(=O)c2cc3c(C)nn(-c4ccccc4)c3s2)c1`, the inhibition is -0.95% (inactive).

Take `COc1ccccc1CN(C)C(=O)c1cc2ccccc2o1`: the inhibition was -0.34% (inactive).

With `COc1ccnc(C(=O)N2CCC(Oc3cccnc3)CC2)c1`, the inhibition is -0.42% (inactive).

On to `COc1cc(/C=N/O)ccc1OCc1ccc([N+](=O)[O-])cc1`, for which the inhibition is 4.6% (active).

In the case of `COC(=O)c1ccc2nc(-c3ccccc3)c(Cc3ccc(OC)cc3C)n2c1`, the inhibition was 3.05% (inactive).

Consider `CC(=O)N1CCCN(C2=Nc3ccccc3Sc3ccccc32)CC1`, for which the inhibition is -0.16% (inactive).

As to `O=C(NC(=S)NC1CCCCC1)c1ccc(Cl)cc1`, the inhibition was 7.22% (active).

With `CC(C)Cc1cc(C(=O)NCCc2ccccc2)no1`, the inhibition is 4.87% (active).

As for `Cc1ccccc1NC(=O)C1CCN(c2ncccn2)CC1`, the inhibition is -0.57% (inactive).

`CCCc1cc(C(=O)Nc2ccc(C(=O)OC)cc2)cs1`: the inhibition was 7.38% (active).

Regarding `COC(=O)c1ccc2nc(-c3ccc(F)cc3)c(Cc3ccc(C)cc3)n2c1`, the inhibition is 0.98% (inactive).

Take `CC(NCc1ccco1)C(=O)N1CCCCC1` (stereo not given): the inhibition is -0.66% (inactive).

As to `O=C(NC1CCCCN(Cc2cccc(C(F)(F)F)c2)C1=O)c1ccccc1I` (stereo not given), the inhibition is -0.84% (inactive).

For `Cc1ccc(-n2c(COc3ccccc3)nnc2SCC(=O)Nc2ccc3c(c2)OCCO3)cc1`, the inhibition was -2.9% (inactive).

For `CCOC(=O)[C@]12CCCC=C1N(CCCOC)C(=O)[C@@H]2CC(=O)N1CCOCC1`, the inhibition was -0.49% (inactive).

Take `CCCCNC(=O)C[C@H]1C[C@@]2(C(=O)OC)C(=C[C@H](COCc3ccccc3)O[C@@H]2C)N(Cc2ccc(Cl)cc2Cl)C1=O`: the inhibition is -0.49% (inactive).

In the case of `O=c1c2ccccc2nc2n1C(CSc1ccc(Cl)cc1)CN2` (stereo not given), the inhibition is 0.41% (inactive).

In the case of `C[C@H]1[C@H](c2ccccc2)Oc2cc(Br)ccc2S(=O)(=O)N1Cc1cccc(F)c1`, the inhibition is -0.98% (inactive).

With `O=C(Nc1ncccc1O)c1ccc(C(=O)c2ccccc2)cc1`, the inhibition was 69.9% (active).

As for `Cc1cnc(C(=O)OCC(=O)NCCCc2ccccc2)cn1`, the inhibition was 1.25% (inactive).

Take `FC(F)(F)Oc1ccc(-c2cn3cccnc3n2)cc1`: the inhibition is 1.35% (inactive).

Consider `COc1ccc(Cn2ccc3ccc(-c4ccc5ccn(Cc6ccccc6C)c5c4)cc32)cc1`, for which the inhibition is -0.33% (inactive).

Regarding `CN(C(=O)c1cc2c(=O)n3ccccc3nc2s1)C1CCCCC1`, the inhibition is 8.94% (active).

On to `CN(CCNC(=O)c1cc2c(-c3ccccc3F)nn(C)c2s1)C1CCCCC1`, for which the inhibition is 0.74% (inactive).

For the compound `O=C(CSc1nc2c(c(=O)[nH]1)CCCC2)N1CCCCC1`, the inhibition is -0.21% (inactive).

Regarding `Cc1ccnc(NC(=O)C(C)N2C(=O)c3ccccc3C2=O)c1` (stereo not given), the inhibition was -0.27% (inactive).

For the compound `CN(CCc1ccccc1)C(=O)Cn1nc(-c2ccccc2)ccc1=O`, the inhibition was -1.5% (inactive).

Turning to `Cc1ccc(-n2c(SCC(=O)Nc3cccc4ccccc34)nnc2-c2ccco2)cc1`, the inhibition was -1.09% (inactive).

As for `COc1ccccc1Cc1c(-c2ccc(Cl)cc2)nc2ccc(Cl)cn12`, the inhibition was 2.6% (inactive).

Take `O=C(Nc1ncccc1O)c1ccc(S(=O)(=O)N2CCCC2)cc1`: the inhibition was 10.9% (active).

`Cc1cc(C(=O)NN=C/C=C/c2ccco2)n[nH]1`: the inhibition is 0.49% (inactive).

Turning to `S=C(c1ccc(-c2ccccc2)o1)N1CCCCC1`, the inhibition was 5.8% (active).

Consider `COc1ccc(CSc2nnc(-c3cccc(C)c3)n2C)cc1`, for which the inhibition was -0.99% (inactive).

Take `COc1ccc(-n2c(SCC(=O)Nc3ccc4cn[nH]c4c3)nnc2-c2cccnc2)cc1`: the inhibition was 0.02% (inactive).

For the compound `O=C(COC(=O)CNC(=O)c1ccccc1F)NCC(F)(F)F`, the inhibition is -0.62% (inactive).

Consider `COC(=O)[C@H](C(C)C)N(CCc1cn(Cc2ccccc2)nn1)S(=O)(=O)c1ccc(F)cc1Br`, for which the inhibition is -1.05% (inactive).

`O=C(Nc1ncccc1O)c1ccc(S(=O)(=O)N2CCCCCC2)cc1`: the inhibition is 6.81% (active).

On to `Cc1c(C=O)c2ccccc2n1CC(=O)O`, for which the inhibition is 3.62% (active).

On to `Nc1ccc(C(=O)Nc2ccccc2N)cc1`, for which the inhibition was 15.9% (active).

With `CCOC(=O)N1CCN(C(=O)C[C@H]2C[C@@]3(C(=O)OC)C(=C[C@H](C(C)(C)C)O[C@@H]3C)N(Cc3ccc(Cl)cc3Cl)C2=O)CC1`, the inhibition was -1.88% (inactive).

Consider `CSc1ccccc1NC(=O)c1cc(Cl)sc1Cl`, for which the inhibition is -0.22% (inactive).

In the case of `COC(=O)[C@]12C[C@H](CC(=O)NCc3ccccc3)C(=O)N(CCc3ccc(OC)c(OC)c3)C1=C[C@H](C(C)(C)C)O[C@@H]2C`, the inhibition was -0.61% (inactive).

Regarding `COC(=O)c1cccc(Cn2ccc3ccc(-c4ccc5ccn(C(=O)c6ccccc6C)c5c4)cc32)c1`, the inhibition is -1.7% (inactive).

As to `O=[N+]([O-])c1ccc2oc(-c3cccc(O)c3)nc2c1`, the inhibition is 5.24% (active).

As to `O=C(Cn1cnc([N+](=O)[O-])n1)NCCc1ccccc1`, the inhibition is -0.33% (inactive).

Regarding `Cc1c(C(C)c2ccccc2O)[nH]c2ccccc12` (stereo not given), the inhibition is -1.62% (inactive).

In the case of `COc1ccc(CCC(=O)OCC(=O)Nc2ccc(C)c(S(=O)(=O)N(C)C)c2)cc1`, the inhibition is 1.11% (inactive).

As for `O=C(NC(=S)Nc1ccc(Cl)cc1Cl)C1CC1`, the inhibition was 5.23% (active).

On to `CCCCCCCCN1C(=O)[C@@H](CC(=O)NCCCC)C[C@@]2(C(=O)OC)C1=C[C@H](C(C)(C)C)O[C@@H]2C`, for which the inhibition is 1.52% (inactive).

For the compound `Cc1cc(-c2ccccc2)n2nc(C)c(-c3ccccc3)c2n1`, the inhibition is 0.27% (inactive).

Turning to `CC(=NCC1CCCO1)c1c(O)[nH]c(=O)[nH]c1=O` (stereo not given), the inhibition is 1.34% (inactive).

As to `O=C(CNS(=O)(=O)c1ccccc1F)N1CCN(c2ccccn2)CC1`, the inhibition is -0.44% (inactive).

With `COc1ccc(N(CC(=O)N2CCCCCC2)S(=O)(=O)c2ccccc2)cc1`, the inhibition was -0.37% (inactive).

As to `CN(Cc1ccccc1Cl)C(=O)C1CCC(=O)N(CCc2cccc(F)c2)C1` (stereo not given), the inhibition was 0.69% (inactive).

Turning to `O=C(NC1CCc2ccccc21)C12CN(Cc3ccccc3)CC1C(c1cccc([N+](=O)[O-])c1)=NO2` (stereo not given), the inhibition is -0.99% (inactive).

Regarding `COC(=O)[C@]12C[C@H](CC(=O)NCc3cccc4ccccc34)C(=O)N(CCc3ccc(OC)c(OC)c3)C1=C[C@H](C1CCCC1)O[C@@H]2C`, the inhibition is -1.59% (inactive).

Regarding `COC(=O)[C@H](C(C)C)N1CCc2nnn(Cc3ccc(C)cc3)c2-c2ccccc2S1(=O)=O`, the inhibition is -0.28% (inactive).

In the case of `COc1ccc(CCOC2OC(CO)C(OC(=O)/C=C/c3ccc(O)c(OC)c3)C(O[C@H]3O[C@@H](C)[C@H](O)[C@@H](O)[C@H]3O)C2O)cc1O` (stereo not given in full), the inhibition is 4.55% (active).

For the compound `COc1ccccc1C(=O)NC1CCCCN(C(C)C)C1=O` (stereo not given), the inhibition is -0.1% (inactive).

Turning to `O=C(N/N=C/C=C/c1ccco1)c1cccs1`, the inhibition is 0.78% (inactive).

`Cc1nn(-c2ccccc2)c2c1C(c1cccc([N+](=O)[O-])c1)N(c1ccccc1)C(=O)N2` (stereo not given): the inhibition was -0.06% (inactive).

Take `O=C(c1c[nH]c2ccccc12)N1CCC(Oc2cccnc2)CC1`: the inhibition was -0.43% (inactive).

As to `O=C(CSc1cccc[n+]1[O-])c1ccc(-c2ccccc2)cc1`, the inhibition is 6.13% (active).

On to `NN=C(NN=Cc1ccccc1)c1ccccc1`, for which the inhibition is 0.41% (inactive).

As for `COCCCNC(=O)C[C@H]1C[C@@]2(C(=O)OC)C(=C[C@H](C(C)(C)C)O[C@@H]2C)N(Cc2ccc(Cl)cc2Cl)C1=O`, the inhibition is -0.02% (inactive).

Take `CC(NS(=O)(=O)c1ccc(OCC(=O)N2CCCC2)cc1)c1ccccc1` (stereo not given): the inhibition is 0.22% (inactive).

For `CCC(c1ccc(NC(=O)OC(C)(C)C)cc1)c1cc(OC)cc(OC)c1` (stereo not given), the inhibition is -0.05% (inactive).

Consider `CC1CCN(c2ccc(-c3ccc(NC(=O)c4ccco4)cc3)nn2)CC1`, for which the inhibition was 2.92% (inactive).

For `O=C(Nc1ccc(-c2nnc(-c3ccccc3)o2)cc1)C1CCCO1` (stereo not given), the inhibition is 3.77% (active).

For `Cc1cc(=O)[nH]c(SCC(=O)Nc2ccc(Cl)cc2C)n1`, the inhibition was 0.86% (inactive).

With `N/C(=N\OC(=O)CC1CCCCC1)c1ccccc1`, the inhibition is -0.16% (inactive).
